Measurements reported in PubChem BioAssay (NCATS).
Records with an inconclusive call do not appear. A call without a number means that no potency is given here. Activity calls are given as the source filed them. Unless noted, calls follow the shape of the dose curve; as a rule, active = well fitted curve in the direction sought with a large enough effect in the repeat runs; inconclusive = weak or mixed curves; inactive = no such curve, though single readings can be large; an effect the other way counts as inactive or inconclusive.

Tests used:
[1] = molecular target: Calcium and integrin-binding protein 1 (Homo sapiens) (UniProt Q99828); assay: Primary qHTS for Identification of Calcium Integrin Binding Protein 1 (CIB1) Competitor (AID 1508620; active = well fitted curve in the direction sought with a large enough effect; an effect the other way counts as inactive or inconclusive;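 also: GST tagged CIB1 binding a fluorescein labelled alphaIIb integrin peptide tracer; top concentration of the series differs between compounds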); settings: CIB1-GST / FITC-alphaIIb peptide fluorescence polarization; series mostly up to 114 µM
Sequence of Calcium and integrin-binding protein 1 (Homo sapiens) (Q99828 whole entry, looked up): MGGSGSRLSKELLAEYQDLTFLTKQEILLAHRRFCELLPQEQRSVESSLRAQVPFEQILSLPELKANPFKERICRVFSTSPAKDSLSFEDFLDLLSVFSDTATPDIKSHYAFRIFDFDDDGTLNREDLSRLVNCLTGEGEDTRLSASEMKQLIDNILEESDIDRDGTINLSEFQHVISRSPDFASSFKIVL
Outline: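 Fluorescence polarization competition: CIB1-GST (1 uM final) preincubated with compound 15 min at room temperature, then FITC-labeled alphaIIb peptide (100 nM final) added for another 15 min. Polarization read at Ex 480/Em 540.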

[2] = molecular target: Cytochrome P450 2D6 (Homo sapiens) (UniProt P10635); assay: Cytochrome P450 family 2 subfamily D member 6 (CYP2D6) small molecule antagonists: luciferase biochemical (cell-free) qHTS assay (AID 1645840); settings: P450-Glo CYP2D6 enzyme, luciferin luminescence, 1 h; series mostly up to 57.4 µM; also: nearly all actives have a fitted effect of over 55% in size; also: potency is read from the fitted curve at half-maximal effect
Sequence of Cytochrome P450 2D6 (Homo sapiens) (P10635 whole entry, looked up): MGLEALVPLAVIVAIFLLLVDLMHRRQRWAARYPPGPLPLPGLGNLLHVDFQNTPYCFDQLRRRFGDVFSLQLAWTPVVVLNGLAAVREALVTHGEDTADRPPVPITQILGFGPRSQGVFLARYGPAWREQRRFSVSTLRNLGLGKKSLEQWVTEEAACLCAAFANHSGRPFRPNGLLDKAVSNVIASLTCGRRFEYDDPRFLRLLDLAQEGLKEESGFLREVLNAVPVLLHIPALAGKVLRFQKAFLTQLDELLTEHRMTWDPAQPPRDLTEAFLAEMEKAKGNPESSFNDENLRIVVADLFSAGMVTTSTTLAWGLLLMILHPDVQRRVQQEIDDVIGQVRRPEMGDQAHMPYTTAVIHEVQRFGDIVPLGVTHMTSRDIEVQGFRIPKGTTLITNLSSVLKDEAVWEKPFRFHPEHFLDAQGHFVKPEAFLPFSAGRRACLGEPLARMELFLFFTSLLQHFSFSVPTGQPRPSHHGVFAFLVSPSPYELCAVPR
Outline: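 P450-Glo CYP2D6 system: proluciferin substrate converted by enzyme to luciferin, read by luminescence proportional to activity. Enzyme-substrate mix with compound 10 min at room temperature, then NADPH regeneration 1 h before detection reagent.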

Row | SMILES | Potency [1] | Potency [2]
1 | CC(C)(O)c1ccn2c(-c3ccc(F)c(-c4ccc(F)cc4C#N)c3)cnc2c1F | inactive | 19 µM (active)
2 | CCCn1ncc(CN2CCCC(C(=O)c3cccc(OC(C)C)c3)C2)c1C (stereo unspecified) | inactive | 0.338 µM (active)
3 | CCC(=O)N1CCOc2c(cc(-c3ccc(OC)c(OC)c3)cc2OC[C@H]2CCCN(C)C2)C1 | inactive | 13.5 µM (active)
4 | C[C@H](CN(C)C)Oc1nc(Nc2cc3cccc(Cl)c3cn2)cnc1C#N | inactive | 0.674 µM (active)
5 | COc1ccc(C(=O)Nc2c(Cl)cncc2Cl)cc1OC1CCCC1 | inactive | inactive
6 | COc1cc(CN(CCN)C(=O)c2cccs2)ccc1OCc1ccccc1 | inactive | 0.849 µM (active)
7 | CN1CCN(C(=O)CN[C@@H]2C[C@H]2c2ccc(OCc3ccccc3)cc2)CC1 | inactive | 10.7 µM (active)
8 | CC[C@H]1CN(c2nc(N)c(C(N)=O)nc2Cl)CCN1C1CCN(Cc2ccc(Cl)cc2)CC1 | inactive | 12 µM (active)
9 | OC(c1ccc(-c2ccc(CN3CCN(Cc4ccncc4)CC3)cc2)c(F)c1)(C(F)(F)F)C(F)(F)F | inactive | 3.38 µM (active)
10 | COc1ccc(Sc2ccc(NC(=O)c3ccccc3Cl)cc2C#N)cc1 | inactive | inactive
11 | CC(C)OC(=O)N1CCC(Oc2ncnc3c2cnn3-c2ccc(S(C)(=O)=O)cc2F)CC1 | inactive | inactive
12 | O=c1cc(N2CCN(c3cccc(C(F)(F)F)c3)CC2)[nH]c(=O)n1C1CCCCC1 | inactive | inactive
13 | O=C(Nc1ccc(CN2CCOCC2)cc1)c1ccc(-c2cccc(Cl)c2)o1 | inactive | 15.1 µM (active)
